HTR5A ag ctr – HTR5A agonism, opioid heterodimer counter-screen; HTR5A agonist assay, luminescence, cell-based; activation, % at 9.3 µM; hit rate 0.61% among 340,000; AID 504692; in the data active = activation mostly above about 9.5%, no sharp cut-off; inactive = mostly below about 7.6%;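 note: 0% = cells with vehicle only and 100% = reference agonist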
Target sequence (P47898 whole entry, looked up): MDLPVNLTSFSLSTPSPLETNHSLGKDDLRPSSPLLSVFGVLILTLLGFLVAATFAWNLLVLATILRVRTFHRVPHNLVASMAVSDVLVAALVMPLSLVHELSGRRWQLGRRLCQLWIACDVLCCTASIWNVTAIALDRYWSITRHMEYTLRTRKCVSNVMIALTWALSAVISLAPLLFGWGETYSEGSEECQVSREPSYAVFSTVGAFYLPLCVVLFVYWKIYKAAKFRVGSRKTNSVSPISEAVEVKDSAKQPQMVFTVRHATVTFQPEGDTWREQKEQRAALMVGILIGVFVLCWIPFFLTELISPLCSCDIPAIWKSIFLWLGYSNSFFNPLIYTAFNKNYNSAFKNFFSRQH
m5-HT2A agonist – mouse HTR2A agonism via beta-arrestin recruitment; P35363; CHO-K1 mHTR2A beta-arrestin complementation, luminescence; percent of 30 µM serotonin response; activation, % at 7.6 µM; hit rate 0.66% among 360,000; AID 624169;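 active = activation above a run cutoff, the mean activation of all tested compounds plus 3 SD, cut at about 14% in these data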;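 note: 0% = plate median of compound wells and 100% = 30 µM serotonin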
MOR-DOR inv ag – inverse agonists of human mu-delta opioid receptor heterodimerization; P35372+P41143; cell-based MOR-DOR heterodimer luminescence, inverse agonism; inhibition, % at 9.3 µM; hit rate 0.21% among 340,000; AID 504357; in the data active = inhibition above about 22%, passing the limit was not always enough;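 note: 0% = cells with DMSO and 100% = wells without cells with DMSO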
HTR5A inv ag – inverse agonist of human HTR5A in OPRM1-OPRD1 counter-screen | P47898 | HTR5A cell line, luminescence, inverse agonism | inhibition, % at 9.3 µM | hit rate 0.083% among 340,000 | AID 504634; in the data active = inhibition mostly above about 23%, no sharp cut-off; inactive = mostly below about 18%;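 note: 0% = cells with DMSO and 100% = no-cell wells with DMSO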
OPRM1-OPRD1 ag – OPRM1-OPRD1 heterodimerization agonism; P35372+P41143; cells, luminescence; activation, % at 9.3 µM; hit rate 0.3% among 340,000; AID 504326; in the data active = activation above about 18%;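 note: 0% = vehicle-treated cells and 100% = reference agonist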
OPRM1 ag – OPRM1 agonism in mouse HTR2A counterscreen | shares compounds with m5-HT2A agonist | hit rate 5.3% among 2,300 | U2OS OPRM1 beta-arrestin PathHunter, luminescence; DMSO 0%, DAMGO 9.3 µM 100% | activation, % at 9.3 µM | AID 624380;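 active = mean activation above the mean of DMSO-only wells plus 3 SD, cut at about 0.5% in these data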
m5-HT2A ag conf – mouse HTR2A agonism confirmed; shares compounds with m5-HT2A agonist; CHO-K1 PathHunter beta-arrestin recruitment, luminescence; DMSO 0%, 30 µM serotonin 100%; activation, % at 7.6 µM; hit rate 19% among 2,300;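 active = mean activation across triplicates above the hit threshold derived in the original primary screen, cut at about 15% in these data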
Starred values were filed as active, the others as inactive; nt = not tested or not shown. Shown are actives, neighbours in structure and some others; about 1.6% of the full set was active somewhere.

SMILES | HTR5A ag ctr | m5-HT2A agonist | MOR-DOR inv ag | HTR5A inv ag | OPRM1-OPRD1 ag | OPRM1 ag | m5-HT2A ag conf
CN1CCN(c2ccc(NC(=O)COc3ccc4ccccc4c3)cc2)CC1 | -1 | -3 | -38 | 1 | 7 | nt | nt
O=C(c1ccco1)N1CCN(Cc2ccc(Cl)cc2)CC1 | -7 | 21* | -6 | 18 | 1 | 0 | 88*
COc1ccc(OCC(=O)N/N=C2\CCc3ccccc32)cc1 | -2 | -5 | 11 | 12 | -2 | nt | nt
CC(C)(C)c1csc(NC(=O)c2c(F)c(F)c(F)c(F)c2F)n1 | 4 | 17* | 0 | -15 | 0 | 0 | 15*
CC(C(=O)Nc1sc2c(c1C#N)CCCCC2)N1C(=O)c2ccccc2C1=O (stereo not drawn) | 3 | 25* | -10 | -7 | 2 | 0 | -1
COc1cc(C)nc(NS(=O)(=O)c2ccccc2Cl)n1 | -1 | 31* | -2 | 2 | 0 | 0 | -1
CCOC(=O)C1CCN(S(=O)(=O)c2cc(C(=O)OC)n(C)c2)CC1 | 10 | -5 | 0 | -28 | 0 | nt | nt
COc1cccc(CN2CCN(c3ncccn3)CC2)c1OC | 12 | 25* | -13 | 3 | 2 | -1 | 81*
COc1ccc(NC(=O)CSc2nc3ccccc3c(=O)n2CCCN2CCCCC2)c(OC)c1 | -2 | 42* | 4 | -2 | -1 | 0 | 18*
Cc1ccc(SCn2nnc3ccccc3c2=O)c(C)c1 | 0 | 25* | -6 | -1 | 1 | 0 | 0
O=C1C=C(c2n[nH]nc2-c2ccccc2)C[C@@H](c2ccc(F)cc2)C1 | nt | 15* | nt | nt | nt | -1 | -4
C[C@H](O)c1[nH]c2cc(F)ccc2c1[C@H](C)O | 2 | 20* | 10 | -19 | -2 | 0 | -5
COc1ccc([C@H]2CC(=O)C=C(c3cccc(CO)c3)C2)cc1 | 0 | 15* | 10 | -4 | -2 | -1 | -4
COc1ccc2[nH]c(C)c(CCN(Cc3cccs3)C(=S)Nc3ccccc3)c2c1 | 4 | 8 | 0 | -11 | 0 | nt | nt
Cc1ccc(N(CC(=O)NC2CCCC2)C(=O)c2c(C)noc2C)cc1C | 0 | 15* | 10 | -24 | -2 | 0 | -1
CCOC(=O)c1c(NC(=O)c2ccco2)sc2c1CCCC2 | 5 | 6 | 12 | 1 | -2 | nt | nt
Cc1cc(C)n(C(=O)c2cccc([N+](=O)[O-])c2)n1 | -1 | 0 | 0 | 3 | 0 | nt | nt
Cc1cccc(NS(=O)(=O)c2ccc(C(=O)N3CCN(c4ccccc4O)CC3)cc2)c1C | 2 | 16* | -2 | -4 | 1 | 0.5* | 5
Cc1ccc(-n2c(N)c(C(N)=O)sc2=S)cc1 | 7 | 19* | 13 | -15 | -3 | -1 | -5
Cn1nc(-c2ccc(Cl)cc2)c2cc(C(=O)N3CCCC3)sc21 | 8 | 22* | -24 | -25 | 5 | 0 | 3
COc1ccc(-c2cccc(NS(=O)(=O)c3cccc([N+](=O)[O-])c3)c2)nn1 | 9 | 17* | -2 | 8 | 0 | 0 | -3
CC(C)Oc1ccc(C(=O)Nc2ccc(N3CCN(C(=O)c4ccco4)CC3)cc2)cc1 | 3 | 15* | 1 | -7 | 0 | 0 | -2
CC(OC(=O)c1ccc([N+](=O)[O-])s1)C(=O)NC1CCCCC1C (stereo not drawn) | 6 | 0 | -15 | -15 | 3 | nt | nt
CCOC(=O)[C@H]1[C@H]2COc3ccc(Cl)cc3[C@@H]2N2C(=O)c3ccc(F)cc3NC(=O)[C@@]12C | 4 | 1 | -10 | 5 | 2 | nt | nt
COc1ccc(S(=O)(=O)N2CC(C)N(C(=O)N(C)C)C2C(C)C)cc1 (stereo not drawn) | 3 | 4 | 0 | -11 | 0 | nt | nt
SMILES | HTR5A ag ctr | m5-HT2A agonist | MOR-DOR inv ag | HTR5A inv ag | OPRM1-OPRD1 ag | OPRM1 ag | m5-HT2A ag conf
O=C(Nc1ccc(Cl)cc1F)c1ccc2c(c1)C(=O)N(Cc1ccncc1)C2=O | nt | 19* | nt | nt | nt | 0 | -6
CC(=O)c1sc(NC(=O)C2CC(=O)N(Cc3ccccc3)C2)nc1-c1ccccc1 (stereo not drawn) | 1 | 8 | 16 | -2 | -3 | nt | nt
COc1ccccc1N1CCN(C(=O)COc2ccc(S(=O)(=O)NC(C)C)cc2)CC1 | 4 | 15* | 4 | 5 | -1 | -1 | -2
O=S(=O)(Nc1ccc(-c2csc(-c3ccccc3)n2)cc1)c1ccccc1 | 2 | 18* | -13 | -7 | 3 | 0 | 5
Cc1cc(C)n2nc(C(=O)OCC(=O)NCc3ccccc3)nc2n1 | 7 | -5 | 11 | -18 | -3 | nt | nt
COc1ccc(C(=O)NCC(=O)OCc2c(Cl)cccc2Cl)cc1OC | -2 | -7 | 2 | 0 | 0 | nt | nt
CC[C@]12c3[nH]c4ccc(OC)cc4c3CCN1C(=O)C(CC(=O)NCCCOC)C[C@@H]2C(=O)N1CCN(C(=O)C2CC2)CC1 (stereo partly drawn) | -2 | -3 | 14 | 6 | -3 | nt | nt
COc1ccc(NC(=O)CSc2nc3ccc(Nc4nc(N5CCOCC5)nc(N5CCOCC5)n4)cc3s2)cc1 | -1 | 15* | -3 | 3 | 1 | 0 | 18*
CSC(=NNC(=O)c1ccc(O)cc1)SC | 6 | -8 | 25 | -14 | -5 | nt | nt
COc1ccccc1CNC(=O)C(=O)NCC1CCCN1S(=O)(=O)c1cc(C)ccc1C (stereo not drawn) | nt | -1 | nt | nt | nt | nt | nt
Brc1cccc(CN2CCN(c3ncccn3)CC2)c1 | 10 | 33* | 3 | -7 | -1 | 0 | 84*
Cc1c(C(=O)N(C)c2ccc(Cl)cc2)cnn1-c1ccccc1 | 1 | -2 | -3 | -2 | 1 | nt | nt
Cc1ccc(P(=O)(CO)c2ccc(C)cc2)cc1 | -2 | 15* | 7 | 13 | -1 | -1 | -5
CN(C)CCCn1c(NC(=O)C2CCCCC2)nc2ccccc21 | 2 | 20* | 3 | -15 | 0 | -1 | 4
COc1ccc(-c2nnc(SCC(=O)NCc3cccs3)n2CC(C)C)cc1 | -3 | -5 | 5 | 8 | -1 | nt | nt
Nc1cc(C(=O)c2ccccc2)ccc1[N+](=O)[O-] | -1 | -5 | 2 | 3 | 0 | nt | nt
COc1ccc(-n2c(C)cc(/C=C3/SC(=S)N(C)C3=O)c2C)cc1 | 4 | -2 | -5 | -5 | 1 | nt | nt
Cc1ccc(C(=O)OCC(=O)NCc2cccc(Cl)c2)cc1S(=O)(=O)N1CCCCC1 | 4 | 17* | 7 | -14 | -1 | 0 | -6
CCc1nc2c(OCc3c(C)noc3C)cccn2c1N(C)C(=O)C(C)C | nt | -2 | nt | nt | nt | nt | nt

Screening results (PubChem)
